From PubChem BioAssay
KB-V1 MDR tox = kills drug-selected multidrug resistant KB-V1 cells | KB-V1 MDR cells viability, CellTiter-Glo, 72 h | Potency, µM (series often up to 46.1 µM), most hits filed as cytotoxic | 400,000 tested, 3.4% active | AID 1347076; note: potency is the fitted concentration of half-maximal effect; % is set by controls: 0 for no effect and ±100 for the full control effect; nearly all actives have a fitted effect of over 60% in size
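Following 72 h at 37 degrees C with compound, KB-V1 cell viability was read by CellTiter-Glo luminescence, medium being phenol-red-free DMEM plus 10% FBS; concentration-response parameters came from normalized, curve-fitted qHTS data.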
MCF10A rerep = DNA re-replication induction in MCF 10a cells. MCF 10A DNA re-replication, Hoechst nuclear intensity, 48 h. Potency, µM (highest dose often 46.1 µM), for the others: at the top dose activity, positive = re-replication, hits mostly activators. 350,000 tested, 2.9% active; note: potency is the fitted concentration of half-maximal effect; % of control where 0% means no effect; nearly all actives have a fitted effect of over 50% in size
SW480 rereplic = DNA re-replication induction in SW480 cells; SW480 DNA re-replication, Hoechst DNA content imaging, 48 h; Potency, µM (series often up to 46.1 µM), inactives show at the top dose re-replication activation, actives largely listed as activators; 340,000 tested, 1.8% active; note: potency is the fitted concentration of half-maximal effect; % of control where 0% means no effect; nearly all actives have a fitted effect of over 55% in size
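SW480 cells exposed to compounds for 48 hr at 37 C, 5% CO2, then Hoechst-stained 40 min. Nuclear DNA content imaged by fluorescence scanning (405 nm excitation, 500-530 nm emission); re-replication scored as increased high-intensity nuclei.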
KB-3-1 cytotox = kills parental KB-3-1 adenocarcinoma cells; KB-3-1 viability, CellTiter-Glo ATP luminescence, 72 h; Potency, µM (doses to about 46.1 µM), usual class: cytotoxic; 400,000 tested, 1.4% active; note: potency is the fitted concentration of half-maximal effect; % is set by controls: 0 for no effect and ±100 for the full control effect; nearly all actives have a fitted effect of over 60% in size
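Here the drug-naive KB-3-1 line serves as comparator for MDR sub-line selectivity; cells received compound titrations, 72 h at 37 °C, then CellTiter-Glo readout.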
IL-1B inflam inh = inflammasome signaling inhibition, IL-1 beta readout | activity change, % at 57.5 µM | THP-1 LPS/ATP IL-1B secretion, AlphaLISA, 16 h; stronger effect = lower value | 360,000 tested, 4.7% active; in the data active = activity change below about -50%; inconclusive = mostly about -30% to -49%; note: % is set by controls: 0 for no effect and ±100 for the full control effect
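Secreted IL-1B measured by AlphaLISA bead assay after 16 h compound exposure of THP-1 cells; compounds (final up to 57.5 uM) added 1 h before LPS (250 ng/mL) and ATP (1.25 mM) stimulation; lower signal means less secretion.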
Starred values were filed as active, the others as inactive; i = inactive; ? = inconclusive; . = no result shown; ! = not confirmed by another sample; [ ] = remark or other dose. In the library only some 9.9% were active in any assay of this set; here they are far more common. Unless noted, calls come from the whole dose curve; as a rule, active = well fitted curve in the direction sought with a large enough effect; inconclusive = small, poorly fitted or top-dose-only effect, or another doubt; inactive = no such curve, though single readings can be large; an effect the other way counts as inactive or inconclusive.

SMILES | KB-V1 MDR tox | MCF10A rerep | SW480 rereplic | KB-3-1 cytotox | IL-1B inflam inh
CCCCOCCCNC(=O)C[C@@H]1C[C@@]2(C(=O)OC)CC(C)(C)CC=C2N(Cc2cccc3ccccc23)C1=O | 21µM* | . | . | ? | -5
COc1ccccc1-n1c(SCC(=O)N2CCOCC2)nc2ccccc2c1=O | i | -4% | 2% | i | -2
CN1CCN(c2ccc(NC(=O)c3ccc(-c4ccc(Br)cc4)o3)cc2)CC1 | ? | ? | ? | ? | -92*
COc1ccc(C2=CC(=O)C[C@H](c3ccc(F)cc3)C2)c(F)c1F | ? | -2% | -4% | i | ?
COc1ccc(-c2cc(-c3ccco3)[nH]c(=O)c2C#N)cc1OC | i | ? | 7% | i | -29
Cn1cnnc1Sc1cc(N2CCN(S(=O)(=O)c3ccccc3)CC2)ccc1[N+](=O)[O-] | i | 7% | -7% | i | -26
CC1=NN(c2nc(N)nc(/C(C#N)=C/c3ccc([N+](=O)[O-])o3)n2)C(C)(C)C1 | ? | 3.3µM* | 8.2µM* | ? | -16
CCCCNc1c(-c2ccc(Sc3ccc(OC)cc3)cc2)nc2cc(C)ccn12 | i | 23µM* | ? | ? | -13
CC(=O)c1sc(-c2ccccc2)cc1NS(=O)(=O)c1ccccc1 | i | -13% | 3% | i | .
C=CCN=C1S/C(=C\c2ccc(N(C)C)cc2)C(=O)N1CC=C | i | 18µM* | ? | i | -15
CC(/C=C/c1ccc(O)cc1)=NNc1ccccc1 | i | 23µM* | ? | i | -16
CCOC(=O)c1c(NC(=O)c2ccccc2Cl)sc2c1CCc1ccccc1-2 | ? | 16µM* | -695% | i | -4
C[C@H]1CN([C@@H](C)CO)C(=O)Cc2cc(NC(=O)Cn3cnnn3)ccc2O[C@H]1CN(C)Cc1ccncc1 | i | -4% | -25% | i | 73
CCNC(=O)C1(C)CCN(C(=O)c2ccccc2C(F)(F)F)C1 (stereo not drawn) | i | . | . | i | 37
CC(C)CC(NC(=O)OCc1ccccc1)C(=O)NC(Cc1c[nH]c2ccccc12)C(=O)O (stereo not drawn) | i | . | . | i | 12
COc1cccc(COC(=O)Cc2ccc(S(=O)(=O)N3CCOCC3)s2)c1OC | i | 5% | 10% | i | 3
CC(=O)Oc1ccc(C2(C)CC(C)(C)NC(=S)N2C)c(OC(C)=O)c1 (stereo not drawn) | i | 1.3µM* | 19% | i | 0
CCOc1ccc2[nH]c(=O)c(CN(Cc3ccco3)C(=O)c3ccc(Br)cc3)cc2c1 | 23µM* | 16µM* | ? | ? | 2
COC(=O)c1ccccc1-c1c2ccc(=N)cc-2oc2cc(N)ccc12 | i | -26% | 11% | 1.3µM* | -92*
Cc1cc(C(=O)N/N=C/c2ccc3c(c2)OCO3)c2ccccc2n1 | ? | ? | 10µM* | 2.6µM* | 99
COc1ccc(-c2[nH]c3ccccc3c2SCCN)cc1 | i | -2% | ? | i | -59*
Cc1ccc(-c2nc(CSCC(=O)NCc3cccnc3)c(C)o2)cc1 | 3.7µM* | 0% | 0% | ? | -1
COc1ccc(CCNc2nc(-c3ccc(O)cc3)cs2)cc1OC | i | ? | -20% | i | -62*
Cc1ccc(NC(=O)c2ncn(CCCN3CCN(Cc4cccc5ccccc45)CC3)n2)cc1C | i | ? | -5% | i | -52*
Cc1ccc(S(=O)(=O)N2CCN(S(=O)(=O)N3CCC(C)CC3)CC2)cc1C | i | 18µM* | 2% | i | -7
SMILES | KB-V1 MDR tox | MCF10A rerep | SW480 rereplic | KB-3-1 cytotox | IL-1B inflam inh
O=C(NC(=S)N1CCCCCC1)c1ccc(Cl)cc1Cl | i | 12% | -3% | i | 17
O=C(Cc1ccccc1)NCCc1csc2nc(-c3ccc(Cl)cc3)nn12 | i | . | . | i | .
CSc1nc2nccc(/C=C\c3ccccc3)n2n1 | ? | ? | ? | ? | -105*
CCN(CC)C(=O)[C@H]1CC(CC(=O)NCCCOC)C(=O)N2CCc3c([nH]c4ccccc34)[C@]12C (stereo partly drawn) | i | -3% | ? | i | 21
COc1ccc(CC(N)c2csc(NC(=O)NCc3ccccc3)n2)cc1 (stereo not drawn) | i | . | . | i | -15
COc1ccc(C2/C=C\CN(C(=O)C3CC3)[C@H](Cc3ccccc3)C(=O)N2Cc2ccc(F)cc2)cc1 (stereo partly drawn) | ? | -26% | 0%[9.22 µM] | i | 0
O=C(Nc1cccc(F)c1)N1CCc2nc(NCc3cccc(Oc4ccccc4)c3)ncc2C1 | 18µM* | . | . | ? | 75
COc1ccc(CCNC(=O)c2ccc(CS(=O)(=O)c3ccc(C)cc3)o2)cc1OC | 4.6µM*! | 26% | -4% | ? | 3
CN(C)c1cccc(/C=C(\C#N)c2ccccc2)c1 | ? | ? | ? | 5.8µM* | -5
Cc1[nH]n(-c2ccc(Br)cc2)c(=O)c1/C=N/NC(=O)c1ccccc1 | 1.3µM* | -2% | ? | 7.3µM* | 80
COc1ccc(NC(=O)CCCn2nc(C)c3c(C)n(-c4ccccc4)nc3c2=O)cc1 | i | 4% | -9% | i | -5
O=C1CCN(Cc2ccc(O)cc2)CCN1CCO | i | 4% | -5% | i | 2
O=C(OCc1ccccc1)N1CCOCCOCCN(C(=O)OCc2ccccc2)CCOCCOCC1 | ? | -8% | -2% | i | 0
C[C@@H]1CN([C@@H](C)CO)C(=O)CCCn2nncc2CO[C@@H]1CN(C)S(=O)(=O)c1ccc2c(c1)OCCCO2 | i | . | . | i | -12
CCOC(=O)C(C(=O)OCC)C1OC(=O)c2cc3c(cc21)C(=O)OC3C(C(=O)OCC)C(=O)OCC (stereo not drawn) | i | ? | 29% | i | -98*
O=C(c1sccc1Br)N1CCN(Cc2ccc3c(c2)OCO3)CC1 | ? | 9% | -2% | i | -71*
COC(=O)c1ccc(CN2C(=O)NC(CC(C)C)C2=O)cc1 (stereo not drawn) | i | 0% | -18% | i | 29
Cc1cccc(-c2nc(CSCC(=O)NCCc3ccc(Cl)cc3)c(C)o2)c1 | i | . | . | i | .
Cc1cccc(NC(=O)CSc2nc3c(oc4ccccc43)c(=O)n2Cc2ccco2)c1 | i | . | . | i | .
N#C/C(=N\Nc1cccc(Cl)c1)C(=O)c1ccccc1 | ? | ? | -1% | 16µM* | 20
COC(=O)c1ccccc1C(=O)N1CCC(CCC(=O)NC2CC2)CC1 | ? | 0% | -2% | i | -6
